# Experimental data from PubChem BioAssay AID1645870 (National Center for Advancing Translational Sciences (NCATS), 2021).
# “And” between values parts separate entries of the source, which are not always exact repeats. Equal entries are not always repeated. Hit rate of the full screen: of about 59,000 compounds, about 1,500 (2.5%) were called active. Inconclusive results (about 10%) are left out. Calls follow the shape of the dose curve; as a rule, active = well fitted inhibition curve with a large enough effect; inconclusive = small, poorly fitted or top-dose-only effect; inactive = flat fitted curve, though single readings scatter. The list comes from a sample in which actives are over-represented; it also holds similar structures and randomly drawn compounds. The source holds several records for some structures; these can differ, active in one and inactive in another.
# Target: N-terminal Xaa-Pro-Lys N-methyltransferase 1 (Homo sapiens) (UniProt Q9BV86)
# Assay: Primary qHTS for Inhibitors of N-terminal methyltransferase 1 (NTMT1): MTaseGlo Assay; also: nearly all actives have a fitted effect of over 65% in size
# Settings: NTMT1 MTase-Glo SAH luminescence, purified enzyme; series mostly up to 114 µM; activity change, negative = inhibition: at the top concentration
# Excerpt: Assay Submitter (PI): Rong Huang Ph.D.
# Purdue University, West Lafayette, IN 47907
# The N-terminal methytransferase 1 is the first methyltransferase that methylates protein alpha-N-amines and plays an important role in regulating cell mitosis, chromatin interactions and DNA repair. It is observed to be over-expressed in various cancer patient tissues like malignant melanoma and colorectal cancer tissues. Knockdown of NTMT1 in cancer cells causes cell mitotic defects and enhances sensitivity to DNA damaging chemotherapeutics. […] These critical cellular processes in which NTMT1 is implicated, coupled with emerging links to cellular dysfunction, strengthen the inference that NTMT1 is a compelling novel anticancer target. Progress have been made in understanding the molecular properties of NTMT1 and the biological consequences of protein alpha-N-terminal methylation, but there are no specific small molecule probes available for NTMT1 to fully characterize its MTase activity. To address this unmet need, a panel of assay is created and established to enable quantitative high-throughput screening (qHTS) for novel, potent, and selective small molecule NTMT1 inhibitors. Two orthogonal qHTS that use different reagents (ThioGlo vs. MTaseGlo) are developed for primary robotic screening against the NCATS chemical library of more than 400,000 small molecules. Identified inhibitors are reacquired, validated, and further characterized.
# MTaseGlo Assay is a luminescence screen that measure the activity of methyltransferases based on the reaction product S-adenosyl homocysteine (SAH). The substrate SAM is converted to SAH upon enzyme activation. MTase-Glo reagent and detection solution convert SAH to ATP and measure the light from the luciferase reaction.
# Materials: NTMT1 enzyme, substrate SPKRIA, control peptide RCC1-6 is provided by the Huang laboratory.
# SEQUENCE No. (e.g., 1, 2, 3, etc.); […] (e.g., Cells, Incubation, Reagent, etc.); VALUE; DESCRIPTION
# 1; Enzyme; 3 uL; Dispense enzyme mixture (final concentrations of 125 nM NTMT1 and 100 uM SAM) into Greiner 1536-well white / solid bottom assay plate (Greiner Bio One, Monroe, NC).
# 2; Compounds; 23 nL; Compounds and controls were transferred via a Kalypsys Pin Tool (Wako USA) equipped with a 1536-slotted pin array (Wako Automation, Richmond, VA)
# 3; Incubation; 15 min; Incubate at room temperature
# 4; Substrate; 1 uL; Dispense 1 uL of substrate at final concentration of 1 uM. Buffer solution was dispensed in control wells. The assay plate was covered with metal lids.
# 5; Incubation; 30 min; Incubate at room temperature, protected from lights.
# 6; Reagent; 1 uL; Dispensed 5x MTase-Glo detection reagent (R) into the assay plate. The plate was covered with metal lids.
# 7; Incubation; 30 min; Incubate the assay plates at room temperature in the dark to allow for SAH to be converted to ADP.
# 8; Reagent; 5 uL; Dispense 5 uL of 1x MTase-Glo Detection Solution (R) to allow for ADP to be converted to ATP which was then detected with a luciferase reaction.
# 9; Centrifuge; 15 sec; Centrifuge the assay plate for 15 seconds at 1000 RPM.
# 10; Incubation; 30 min; Assay plates were incubation at room temperature in the dark.
# 11; Detection; Luminescence; Plates were read on ViewLux detector (PerkinElmer). Data were normalized to no-enzyme (0% activity) and no-inhibitor (DMSO; 100%) controls, and the resulting percent inhibition data were fitted to a 4-parameter Hill equation using GraphPad Prism.
# Potency is read from the fitted curve at half-maximal effect.
# N-terminal Xaa-Pro-Lys N-methyltransferase 1 (Homo sapiens), sequence (Q9BV86 whole entry, looked up): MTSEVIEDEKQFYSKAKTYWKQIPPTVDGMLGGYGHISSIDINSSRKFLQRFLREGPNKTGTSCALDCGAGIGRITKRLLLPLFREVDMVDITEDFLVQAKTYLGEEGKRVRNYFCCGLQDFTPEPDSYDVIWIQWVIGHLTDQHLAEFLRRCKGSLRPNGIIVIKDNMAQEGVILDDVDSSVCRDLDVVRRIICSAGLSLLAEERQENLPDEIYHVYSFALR
Structure (SMILES),"activity change, negative = inhibition",Potency
COc1cccc(C(=O)NC2CCN(C#N)CC2)c1,–,inactive
CC(C)c1ccc(C2CC(=O)N3CN(C4CCCCC4)CSC3=C2C#N)cc1 (configuration not stated),–,11.2 µM (active)
COc1ccc(C2Nc3ccccc3C(=O)N2Cc2ccc(CNC(=O)CO)cc2)cc1COc1ccc(NC(C)=O)cc1 (configuration not stated),12% (inactive),–
COc1cc(F)c(S(=O)(=O)N2CCCN(S(=O)(=O)c3ccc(N)cc3)CC2)c(F)c1,-9.22% [at 57.5 µM] (inactive),–
CCOc1cccc(-c2cc(-c3n[nH]c(=O)n3CC)c3ccccc3n2)c1,-2.86% (inactive),–
COc1cccc(C(=O)Nc2nnc(S(=O)(=O)N3CCOCC3)s2)c1,9.65% (inactive),–
CCOc1ccccc1C(=O)Nc1ccc(S(=O)(=O)N2CCCCC2c2cccnc2)cc1 (configuration not stated),–,79.4 µM (active)
COC(=O)c1cccc(Cn2nnc3sc4c(c3c2=O)CCC(C(C)(C)C)C4)c1 (configuration not stated),7.12% (inactive),–
Cc1cc(Nc2cccc(C(F)(F)F)c2)nc2ccc(NC(=O)c3ccc(=O)[nH]c3)cc12,0.753% (inactive),–
O=C1COc2cc([S+](=O)([O-])Nc3ccc(Cl)c(Cl)c3)c(Cl)cc2N1,-15.7% [at 57.5 µM] (inactive),–
COc1ccc(OCC(=O)Nc2cccc(C(=O)OCc3cc(=O)n4nc(C)sc4n3)c2)cc1,–,50.1 µM (active)
CCCn1c(C)nc2c(NCCCCN(CC)CC)nc(C)nc21,0.827% (inactive),–
Cc1cc(C)n2ncc(C(=O)Nc3ccc(C)c(C)c3)c2n1,21.6% (inactive),–
COc1ccc(NC(=O)CSc2nc3ccccc3[nH]2)cc1,3.79% (inactive),–
O=C(Nc1ccc(Cl)c(Cl)c1)Nc1nnc(C2CCCCC2)s1,4.94% (inactive),–
C=Cc1c(C)c2cc3nc(cc4[nH]c(cc5nc(cc1[nH]2)C(C)=C5CCC(=O)O)c(CCC(=O)OC)c4C)[C@@]1(C)C3=CC=C(C(=O)OC)[C@H]1C(=O)OC,–,50.1 µM (active)
CC(C)c1ccc2c(c1)c(SC(C)(C)C)c(CC(C)(C)C(=O)O)n2Cc1ccc(Cl)cc1,–,inactive and 79.4 µM (active)
Cc1ccccc1-c1ccc(NC(=O)c2cccs2)cn1,-4.12% (inactive),–
CC(C)C(=O)Nc1nc2c(s1)CC(C(C)(C)C)CC2 (configuration not stated),–,79.4 µM (active)

Structure (SMILES),"activity change, negative = inhibition",Potency
CCCN1CCN(CCCNC(=O)c2ccc3nc(Cc4ccccc4)oc3c2)CC1,1.05% (inactive),–
O=C1NS(=O)(=O)c2cc(Cl)ccc21,9.66% (inactive),–
Cc1ccc(-c2cc(C(=O)Nc3cccc(Cl)c3)c3ccccc3n2)cc1C,0.0238% (inactive),–
COc1cc(Nc2ncc(F)c(Nc3ccc4c(n3)NC(=O)C(C)(C)O4)n2)cc(OC)c1OC,–,inactive and 1.52 µM (active)
Cc1ccc(Nc2c(-c3ccc(C)s3)nc3ccccn23)cc1,0.942% (inactive),–
Nc1ccc(C(=O)Nc2ccccc2N)cc1,-9.88% [at 57.5 µM] (inactive),–
NC(=O)c1cnc2[nH]ccc2c1NC1C2CC3C[C@H]1CC(O)(C3)C2 (some centres not stated),-9.6% (inactive),–
Cc1cc(Nc2cc(CN3CCOCC3)c3nc(C)c(Cc4ccc(Cl)cc4F)n3n2)n[nH]1,–,30.4 µM (active) and 7.08 µM (active) and 11.2 µM (active)
FC(F)(F)c1cccc(N2CCN(C(=S)Nc3ccncc3)CC2)c1,-12.1% (inactive),–
Cc1cc(C)cc(OC(C)C(=O)Nc2nc3c(s2)CCCC3)c1 (configuration not stated),5.1% (inactive),–
COc1cc(NC(=O)c2cc3ccc4cccnc4c3[nH]2)cc(OC)c1OC,-10.6% (inactive),–
CCOC(=O)c1c(CNCc2ccccc2F)c2sc(C)cc2n1C,-4.22% (inactive),–
Cc1ccc(S(=O)(=O)Nc2ccccc2C(=O)Nc2ncc(-c3ccccc3)s2)cc1,19.6% (inactive),–
CC(=O)c1cccc(-c2ccc(-c3nc4ccccc4c(=O)[nH]3)o2)c1,-12.8% (inactive),–
O=C(Nc1cc(Cc2ccccc2)ccn1)c1ccc(-c2cccc([N+](=O)[O-])c2)o1,9.38% (inactive),–
Fc1ccccc1-c1ccc(Nc2nc(-c3ccncc3)nc3ccccc23)cc1F,-11.3% [at 57.5 µM] (inactive),–
O=C(Nc1ccc(Cl)c(Cl)c1)Nc1nnc(-c2ccc(F)cc2)s1,2.77% [at 57.5 µM] (inactive),–
Cc1cc(NC(=O)Nc2nnc(-c3ccncc3)s2)ccc1Cl,-28.9% (inactive),–
Nc1ccccc1N,–,22.4 µM (active)

Structure (SMILES),"activity change, negative = inhibition",Potency
CC(C)(C)OC(=O)N1CCN(c2ccc(NCc3ccc4c(-c5ccc(F)cc5)cc(=O)oc4c3)cc2)CC1,-18.2% (inactive),–
O=C(CSc1nnc(-c2cccc([S+](=O)([O-])N3CCCC3)c2)n1-c1ccccc1)Nc1cccc(C(F)(F)F)c1,2.04% (inactive),–
CCN(CC)CCNC(=O)Cn1ncc2c3ccccc3n(Cc3ccccc3C)c2c1=O,–,89.1 µM (active)
N#Cc1ccc(OC2=NS(=O)(=O)c3ccccc32)cc1,11.6% (inactive),–
Cc1cc(-c2nnc3n2CCCCC3)c(C)n1-c1ccc(C(F)(F)F)cc1,8.06% (inactive),–
CCOc1ccccc1NC(=O)CN1CCN(S(=O)(=O)c2ccc(Br)cc2)CC1,-13.4% (inactive),–
O=S(=O)(c1ccc2c(c1)OCCO2)N1CCN(S(=O)(=O)c2cc(F)ccc2F)CC1,0.151% (inactive),–
Cc1cnc(-c2ccccc2C(C)C)nc1NCC1CCN(C)CC1,2.15% [at 57.5 µM] (inactive),–
Cc1cc(C)n2ncc(C(=O)Nc3ccc4c(c3)OCCO4)c2n1,-7.68% (inactive),–
Cc1cc2c(s1)c1cnn(Cc3cc(F)c(Cl)cc3Cl)c(=O)c1n2C,3.59% [at 57.5 µM] (inactive),–
COc1ccc(C(CC(=O)N2CC(C)CC(C)C2)c2c(O)cc(OC)cc2OC)cc1 (configuration not stated),-7.84% [at 228 µM] (inactive),–
CN(C)[S+](=O)([O-])c1ccc(-c2ccc(=O)n(CC(=O)NCCc3ccccc3)n2)cc1,4.09% (inactive),–
CCN(CC)CCNC(=O)c1c(C)[nH]c(C=C2C(=O)Nc3ccc(F)cc32)c1C,–,44.1 µM (active)
O=C(OCC#CCSc1nnc(-c2ccco2)o1)c1ccc(F)cc1,-0.0729% (inactive),–
COc1cccc(CNc2ccc(S(=O)(=O)Nc3cccs3)cc2)c1O,-9.49% [at 29.8 µM] (inactive),–
C(#Cc1cccs1)c1cccnc1,7.74% [at 57.5 µM] (inactive),–
O=C(Nc1nnc(-c2ccncc2)s1)Nc1cc(C(F)(F)F)ccc1F,4.26% (inactive),–
N#Cc1c(N)nc(N)nc1N[C@H](c1nc2c(F)ccc(Cl)c2c(=O)n1-c1cccnc1)C1CC1,6.73% (inactive),–
Cc1cc2c(s1)c1cnn(Cc3c(F)cccc3Cl)c(=O)c1n2C,12.9% (inactive),–
